Entries with a potency or affinity are not part of this list. Calls of active or inactive are those of the source. How the calls were made is not given here.

For this assay, the target named is CAAX prenyl protease 2 (Homo sapiens) (UniProt Q9Y256). Kind of assay: inhibition of Ras-converting CAAX protease Rce1 – biochemical, yeast membranes, quenched-peptide fluorescence, cherry-pick, dose response (AID 588849). The conditions noted are these: yeast membrane fractions expressing human Rce1, quenched-peptide fluorescence, 4 h; series mostly up to 10 µM.
Sequence of CAAX prenyl protease 2 (Homo sapiens) (Q9Y256 whole entry, looked up): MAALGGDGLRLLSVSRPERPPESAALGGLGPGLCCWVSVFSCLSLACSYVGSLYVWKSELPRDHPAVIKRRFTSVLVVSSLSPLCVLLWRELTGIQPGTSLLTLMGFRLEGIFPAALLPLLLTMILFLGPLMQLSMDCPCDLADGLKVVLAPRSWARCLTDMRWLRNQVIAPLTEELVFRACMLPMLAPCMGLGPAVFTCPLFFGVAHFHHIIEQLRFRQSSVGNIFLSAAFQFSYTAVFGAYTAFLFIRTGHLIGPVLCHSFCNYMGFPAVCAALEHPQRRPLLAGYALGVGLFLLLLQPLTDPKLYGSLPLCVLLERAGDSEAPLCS
Take `c1ccn2cc(-c3ccc4c(c3)OCCO4)nc2c1`: the result was inactive. With `Nc1nnc(-c2ccncc2)s1`, the outcome was inactive. To `CCn1nc(C)cc1C(=O)NC1CC(C)(C)Cc2c1cnn2-c1cccc(F)c1` (centres undefined) belongs “inactive”; to `O=C(NC1CC1)c1ccc2c(c1)N(Cc1ccccc1)CCS2`, “inactive”. As to `NC(=O)[C@H]1CC2(CC(c3cccc(NC(=O)COc4ccc(Cl)cc4)c3)=NO2)CN1C(=O)C(c1ccccc1)c1ccccc1` (some centres undefined), the outcome was inactive.

`CCN(CC)CCN(C(=O)c1cc2ccccc2cc1OC)c1nc2ccc(F)cc2s1`: the molecule was classed as inactive. On to `Cc1ccc(NC(=O)CCc2ccc(S(=O)(=O)NC3CCCCC3)cc2)cc1`, for which the result was inactive. To `CN(C)CCNc1ncnc2oc(-c3ccccc3)c(-c3ccccc3)c12` belongs “inactive”; to `COc1ccccc1-n1c(-c2ccccc2)c[nH]c1=S`, “inactive”.

As to `Cc1ccc(N=Cc2c(O)n(C)c(=O)n(C)c2=O)nc1`, the molecule was classed as inactive. On to `CC1(C)CC2CC(C)(CN2S(=O)(=O)c2ccc(N)cc2)C1` (centres undefined), for which the molecule was classed as inactive. In the case of `CCC1CCCCN1C(=O)NC(=O)c1ccccc1` (centres undefined), the molecule was called inactive. On to `O=C(CN1CCC(NC(=O)c2ccc(Br)cc2)CC1)NCc1cccs1`, for which the call was inactive. To `COc1cc(C(=O)OCC(=O)Nc2ccc(SC(F)F)cc2)cc(OC)c1OC` belongs “inactive”; to `COc1ccc(S(=O)(=O)N(CC(=O)N2CCCC2)Cc2ccccc2)cc1`, “inactive”. As for `Cn1c(CCNS(=O)(=O)c2ccccc2)nnc1SCc1cccnc1`, the call was inactive. For `CCn1c(COc2cccc(C)c2)nnc1SCC(=O)NC1CCCC1` the value was “inactive”; for `O=C1OCCN1C(=O)[C@H]1[C@H](c2ccc(F)cc2)C(c2ccc(F)cc2)=NN1c1ccc(Br)cc1`, “inactive”; for `COc1cc(-c2nc3ccccn3c2/N=C/c2ccccc2)ccc1O`, “inactive”. As to `CCOc1ccc(C2C(C(=O)OC)=CN(C(C)c3ccccc3)C=C2C(=O)OC)cc1` (centres undefined), the molecule was classed as inactive. In the case of `COc1cccc(CNc2nc3nc(C)cc(C)n3n2)c1`, the molecule was classed as inactive.

On to `O=C(NCCc1c[nH]c2ccccc12)OCCSS(=O)(=O)O`, for which the molecule was called inactive. On to `Cc1cc(OCC(=O)N2CCC(C(=O)O)CC2)c2c(C)cc(=O)oc2c1`, for which the result was inactive.

In the case of `Cc1cc(Cl)c2oc(C(=O)N3CCN(C(=O)c4ccco4)CC3)c(C)c2c1`, the result was inactive. For `Cc1ccc(S(=O)(=O)CC(=O)N2CCN(c3ccccc3F)CC2)cc1` the value was “inactive”. `Cc1cc(C)n2cc(CSc3nncn3C)nc2n1`: the outcome was inactive. For `c1cnn(Cc2cnc(N3CCOCC3)s2)c1` the value was “inactive”.

`CC(C)c1ccc(/C=C2\SC(=S)N(CCC(=O)NCCCn3ccnc3)C2=O)cc1`: the call was inactive. On to `CC(=O)NC(Cc1c[nH]c2ccccc12)C(=O)O` (centres undefined), for which the molecule was called inactive.

For the molecule `O=C(O)CCC(=O)c1ccc(-c2ccccc2)cc1`, the call was inactive.

For the molecule `O=S(=O)(CC(CN1CCOCC1)N1CCOCC1)c1ccccc1` (centres undefined), the outcome was inactive.

For the molecule `CCOC(=O)c1nnn2c1nc(N1CCOCC1)c1ccccc12`, the call was inactive.

Take `N=c1c(C(=O)NCc2ccc(F)cc2)cc2c(=O)n3ccccc3nc2n1Cc1cccnc1`: the molecule was classed as inactive. To `CCN(CC)CCNC(=O)CSc1c2c(nc3cc(Cl)ccc13)CCCC2` belongs “inactive”; to `Cc1c(Cl)c([N+](=O)[O-])nn1CC(=O)N1CCCc2ccccc21`, “inactive”; to `CC(=O)Oc1ccc(C(=O)Nc2ccc(S(=O)(=O)NCC3CCCO3)cc2)cc1` (centres undefined), “inactive”. For `CC1=C(C(=O)OCc2ccccc2)C(c2ccc(-c3ccccc3)cc2)NC(=O)N1CCCC(=O)O` (centres undefined) the value was “inactive”; for `COc1ccc(NS(=O)(=O)c2c(C)cc(C)cc2C)cc1`, “inactive”. Turning to `O=C(C(Cc1ccccc1)N1C(=O)c2ccccc2C1=O)N1c2ccccc2CCc2ccccc21` (centres undefined), the molecule was classed as inactive.

(Values after PubChem BioAssay AID588849 (Broad Institute, 2011).)
